Data from PubChem BioAssay AID686978 (National Center for Advancing Translational Sciences (NCATS), 2013).
Screen size: about 420,000 compounds; about 64,000 (15%) were called active. Another 27% or so got no clear call; they are omitted. A selection follows. Values without a mark were called inactive. Calls come from the whole dose curve; as a rule, active = well fitted inhibition curve with a large enough effect; inconclusive = small, poorly fitted or top-dose-only effect; inactive = flat fitted curve, though single readings scatter.

Assay: qHTS for Inhibitors of human tyrosyl-DNA phosphodiesterase 1 (TDP1): qHTS in cells in absence of CPT; note: nearly all actives have a fitted effect of over 55% in size
Details: DT40 Tdp1-/- hTDP1 cells, no CPT, ATP luminescence, 48 h; activity change, negative = growth inhibition: at 46.2 µM (top of the series)
Summary of the method: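 DT40 Tdp1-/-;hTDP1 cells, no CPT (DMSO vehicle only), 400 cells/well; compounds pin-transferred; ≥48 hr, 37 °C; CellTiter-Glo 30 min RT dark, luminescence read.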
% is set by controls: 0 for no effect and ±100 for the full control effect; potency is the fitted concentration of half-maximal effect.

**Q.** With `O=C1CCCc2c1nc(-c1cccc(Cl)c1)n2O` as the compound, how does the “activity change, negative = growth inhibition” value read?
**A.** -24.8%

**Q.** Which “activity change, negative = growth inhibition” value does the source give for `CCc1ccc2c(c1)cc(CN(C(=S)Nc1ccccc1Cl)C1CC1)c1nnnn12` here?
**A.** -20.9%

**Q.** Which “activity change, negative = growth inhibition” value does the source give for `COCCNC(=O)c1ccccc1-c1nc(-c2ccccc2Cl)no1` here?
**A.** -25.9%

**Q.** For `COc1ccc(N2CCN(C(=O)Cn3cnc4sc(C)c(S(=O)(=O)N5CCOCC5)c4c3=O)CC2)cc1`, which Potency is on record?
**A.** 18.4 µM (active)

**Q.** For `CCCCn1c(SCC(=O)NCCc2ccc(OC)c(OC)c2)nc2c1c(=O)n(C)c(=O)n2C`, which “activity change, negative = growth inhibition” value is on record?
**A.** -17.6%

**Q.** With `Cc1ccc(N2C(=O)C(CC(=O)Nc3cccc(F)c3)N(CCc3ccncc3)C2=O)cc1` (stereo unspecified) as the compound, how does the “activity change, negative = growth inhibition” value read?
**A.** -19.1%

**Q.** Which “activity change, negative = growth inhibition” value does the source give for `COC(=O)c1cccc(N2C(=O)C3C4C=CC(CC4)C3C2=O)c1` (stereo unspecified) here?
**A.** -0.408%

**Q.** Which Potency does the source give for `Cc1nc(C)c2c(c1C(F)(F)F)-c1ccccc1C2(F)F` here?
**A.** inactive

**Q.** With `CCS(=O)(=O)N1CCN(C(=O)c2cccs2)CC1` as the compound, how does the “activity change, negative = growth inhibition” value read?
**A.** -11.3%

**Q.** For `COc1ccccc1N1CCN(C(=O)c2c(-c3c(Cl)cccc3Cl)noc2C)CC1`, which Potency is on record?
**A.** 20.6 µM (active)

**Q.** For `COc1ccccc1CSc1nc2ccccc2[nH]1`, which “activity change, negative = growth inhibition” value is on record?
**A.** -18.3%

**Q.** For `COC(=O)C1(C)NC(c2ccc(C)cc2)C2C(=O)N(c3ccc(F)cc3)C(=O)C21` (stereo unspecified), which “activity change, negative = growth inhibition” value is on record?
**A.** 5.47%

**Q.** Which “activity change, negative = growth inhibition” value does the source give for `COc1ccc(NC(=O)CCCC(=O)c2ccccc2)cc1` here?
**A.** -6.59%

**Q.** Which “activity change, negative = growth inhibition” value does the source give for `CC(NC(=O)Nc1ccccc1)c1ccccc1` (stereo unspecified) here?
**A.** -10%

**Q.** For `CC(Oc1ccc(Cl)cc1)c1ccnn1S(C)(=O)=O` (stereo unspecified), which “activity change, negative = growth inhibition” value is on record?
**A.** -19.6%

**Q.** With `CCOC(=O)c1c(C)[nH]c(C(=O)OCC(=O)c2ccc(OC)cc2OC)c1C` as the compound, how does the “activity change, negative = growth inhibition” value read?
**A.** -18.7%

**Q.** Which “activity change, negative = growth inhibition” value does the source give for `Cc1nc2nc[nH]n2c(=O)c1C/C=C/c1ccccc1` here?
**A.** -2.31%

**Q.** Which “activity change, negative = growth inhibition” value does the source give for `CC1(C(=O)NCc2ccccc2)CN(S(C)(=O)=O)CC(=O)N1CC(F)(F)F` (stereo unspecified) here?
**A.** -11.4%

**Q.** For `Nc1nc(SCc2ccc([N+](=O)[O-])cc2)c2ncn(C3OC(CO)C(O)C3O)c2n1` (stereo unspecified), which “activity change, negative = growth inhibition” value is on record?
**A.** -26.2%

**Q.** For `CC(C)(C)c1ccc(C(=O)Nc2ccc3c(c2)CCCN3C(=O)c2cccs2)cc1`, which Potency is on record?
**A.** 5.8 µM (active)

**Q.** For `CN(C)/N=C/c1cn(-c2ccccc2)nc1-c1cccnc1`, which “activity change, negative = growth inhibition” value is on record?
**A.** -26.2%

**Q.** With `CCCN(C(=O)CSc1nnc(N)s1)c1c(N)n(Cc2ccccc2)c(=O)[nH]c1=O` as the compound, how does the “activity change, negative = growth inhibition” value read?
**A.** -9.5%

**Q.** For `CC(=O)c1sc(N/N=C\c2ccc(C)cc2)nc1C`, which “activity change, negative = growth inhibition” value is on record?
**A.** -6.34%

**Q.** With `Cn1c(NN)nc2sc3c(c2c1=O)CCC3` as the compound, how does the Potency read?
**A.** 29.1 µM (active)

**Q.** With `Cc1ccccc1OCCC(=O)Nc1c(C)n(C)n(-c2ccccc2)c1=O` as the compound, how does the “activity change, negative = growth inhibition” value read?
**A.** 0.764%

**Q.** With `Cc1ccccc1SCC(=O)OCC(=O)N1CC(=O)Nc2ccccc21` as the compound, how does the “activity change, negative = growth inhibition” value read?
**A.** 7.53%

**Q.** Which “activity change, negative = growth inhibition” value does the source give for `O=C(Nc1ccc2c(c1)OCO2)c1ccc(N2C(=O)c3ccccc3C2=O)cc1` here?
**A.** -6.15%

**Q.** For `CC1=NN(C(C)C)C(=O)C1`, which “activity change, negative = growth inhibition” value is on record?
**A.** -12.2%

**Q.** With `COc1ccc(C/C(N)=N/OC(=O)c2ccco2)cc1OC` as the compound, how does the “activity change, negative = growth inhibition” value read?
**A.** -29.2%

**Q.** Which “activity change, negative = growth inhibition” value does the source give for `CCOc1ccc(/C(O)=C2\C(=O)C(=O)N(c3ccc(OC)cc3)C2c2ccccc2[N+](=O)[O-])cc1` (stereo unspecified) here?
**A.** -24%

**Q.** For `COc1ccc2sc(-c3ccc(N(C)C)cc3)c(-c3ccc4cc[nH]c4c3)c2c1`, which Potency is on record?
**A.** inactive

**Q.** With `Cc1ccc(-c2ccc(CCC(=O)O)n2-c2ccc(C(N)=O)cc2)cc1` as the compound, how does the “activity change, negative = growth inhibition” value read?
**A.** -15.2%

**Q.** For `O=c1[nH]c2ccccc2s1`, which “activity change, negative = growth inhibition” value is on record?
**A.** -20.8%

**Q.** With `N#C/C(=C/c1ccc(-c2ccccc2[N+](=O)[O-])o1)C(=O)NCCN1CCCCC1` as the compound, how does the “activity change, negative = growth inhibition” value read?
**A.** -14.1%

**Q.** For `COc1cccc(COC(=O)C2CCN(S(=O)(=O)c3cccs3)CC2)c1OC`, which “activity change, negative = growth inhibition” value is on record?
**A.** 0.105%

**Q.** Which “activity change, negative = growth inhibition” value does the source give for `Cc1nn(C)c(Oc2ccccc2)c1[N+](=O)[O-]` here?
**A.** -2.02%

**Q.** Which Potency does the source give for `CC(C)(c1ccccc1)c1ccc(OCCN)cc1` here?
**A.** 11.6 µM (active)

**Q.** With `CCOC(=O)NNC(=O)c1ccc(Cl)cc1` as the compound, how does the “activity change, negative = growth inhibition” value read?
**A.** -8.72%

**Q.** With `Cc1ccc(C2c3[nH]c4ccccc4c3CCN2C(=O)c2cccc(C)c2)cc1` (stereo unspecified) as the compound, how does the Potency read?
**A.** 18.4 µM (active)

**Q.** With `Cc1ccc(CNC(=O)c2ccccc2CCc2ccccc2)cc1` as the compound, how does the “activity change, negative = growth inhibition” value read?
**A.** -10.1%

**Q.** For `CC(C)[C@H](NC(=O)N1CCn2c1nc1ccccc12)C(=O)NCc1ccc2c(c1)OCO2`, which “activity change, negative = growth inhibition” value is on record?
**A.** -15.7%

**Q.** For `Cc1cc(OC(C)C(=O)NC2CC(C)(C)NC(C)(C)C2)c2c(C)cc(=O)oc2c1` (stereo unspecified), which “activity change, negative = growth inhibition” value is on record?
**A.** 3.08%

**Q.** Which “activity change, negative = growth inhibition” value does the source give for `COc1ccccc1-c1cc2nc(C)c(CCC(=O)O)c(C)n2n1` here?
**A.** -10.6%

**Q.** Which “activity change, negative = growth inhibition” value does the source give for `CN(c1ccccc1)S(=O)(=O)c1ccc2[nH]c(=O)[nH]c2c1` here?
**A.** 0.432%

**Q.** Which “activity change, negative = growth inhibition” value does the source give for `COc1ccc(C(=O)NC(Cc2ccc(OC(=O)c3ccc(OC)cc3)cc2)C(=O)O)cc1` (stereo unspecified) here?
**A.** 2.2%

**Q.** For `CCOC(=O)C1CN(S(=O)(=O)c2ccc(OC)cc2)c2cc(Cl)ccc2O1` (stereo unspecified), which Potency is on record?
**A.** 20.6 µM (active)

**Q.** For `CCc1nnc(NC(=O)CCC(=O)N2CCN(c3cc(C)ccc3C)CC2)s1`, which “activity change, negative = growth inhibition” value is on record?
**A.** -7.76%

**Q.** Which “activity change, negative = growth inhibition” value does the source give for `CSc1ccc(S(=O)(=O)N2CCC(C(=O)NCCc3ccccc3)CC2)cc1` here?
**A.** 12.2%

**Q.** For `Cc1ccc(C(=O)Nc2nnc(-c3ccncc3)s2)o1`, which “activity change, negative = growth inhibition” value is on record?
**A.** -6.33%

**Q.** For `O=C1/C(=C\c2ccccc2Cl)SC(=S)N1CCC(=O)N1CCCc2ccccc21`, which Potency is on record?
**A.** 14.6 µM (active)

**Q.** For `CCCCc1ccc(NC(=S)N2CCCC(CO)C2)cc1` (stereo unspecified), which “activity change, negative = growth inhibition” value is on record?
**A.** -12.3%

**Q.** For `CC(=O)N1CCC2(CCCN(Cc3ccccc3)C2)CC1`, which “activity change, negative = growth inhibition” value is on record?
**A.** -18.3%

**Q.** Which “activity change, negative = growth inhibition” value does the source give for `O=c1cc(Cl)c2ccccc2n1-c1ccccc1` here?
**A.** -3.55%

**Q.** With `CCOC(=O)c1cccc(NC(=O)CCOc2ccccc2)c1` as the compound, how does the “activity change, negative = growth inhibition” value read?
**A.** -11.2%

**Q.** For `C/C(=N\NC(=O)CNc1cccc2ccccc12)c1ccc(Br)s1`, which Potency is on record?
**A.** 8.2 µM (active)

**Q.** With `CC(C)NS(=O)(=O)c1ccc(NC(=O)c2cccnc2)cc1` as the compound, how does the “activity change, negative = growth inhibition” value read?
**A.** -17.9%

**Q.** For `O=C(Nc1ccccc1N1CCCCC1)c1cccc(F)c1`, which “activity change, negative = growth inhibition” value is on record?
**A.** -14.5%

**Q.** With `CC(CN1CCC(n2nccc2NC(=O)C2CCCC2)CC1)c1ccccc1` (stereo unspecified) as the compound, how does the “activity change, negative = growth inhibition” value read?
**A.** -3.11%

**Q.** With `CSc1nc2ccc(S(=O)(=O)N3CCc4ccccc43)cc2s1` as the compound, how does the Potency read?
**A.** 23.1 µM (active)

**Q.** With `CCCc1nc2ccccc2c(C(=O)OCc2nnc(-c3cc(OC)c(OC)c(OC)c3)o2)c1CC` as the compound, how does the Potency read?
**A.** 23.1 µM (active)

**Q.** Which “activity change, negative = growth inhibition” value does the source give for `COc1ccc([C@H]2CC(=O)C=C(/C=C/c3ccccc3)C2)cc1` here?
**A.** -10.5%

**Q.** Which “activity change, negative = growth inhibition” value does the source give for `COc1cccc(C(C(=O)NC2CCCC2)N(C(=O)c2ccco2)c2cccc(C(C)=O)c2)c1OC` (stereo unspecified) here?
**A.** -19.3%

**Q.** For `CCOC(=O)[C@H]1[C@H]2COc3ccccc3[C@@H]2N2C(=O)CN(Cc3ccccc3)C(=O)[C@@]12C`, which “activity change, negative = growth inhibition” value is on record?
**A.** -21.1%

**Q.** Which Potency does the source give for `Cc1ccccc1C(=O)NC(=S)Nc1ccc(N2CCN(C(=O)c3ccccc3)CC2)cc1` here?
**A.** 10.3 µM (active)

**Q.** Which Potency does the source give for `CCN(CC(=O)Nc1ccc(NC(C)=O)cc1)C(=O)CSC(=S)N1CCCC1` here?
**A.** 7.31 µM (active)

**Q.** With `CC1(C)OC(=O)C(=CNC(CO)C(=O)O)C(=O)O1` (stereo unspecified) as the compound, how does the “activity change, negative = growth inhibition” value read?
**A.** -11.9%
